From PubChem BioAssay AID602376 (Johns Hopkins Ion Channel Center, 2012)
Potency and affinity values are given separately. Inconclusive results are not listed. Calls of active or inactive are those of the source.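 How the source made its calls: active means raises choline transporter activity at one or more tested doses and gives a fitted dose-response curve; inconclusive means no clear call, values can overlap the other calls; inactive means no choline transporter activation at any dose, or no curve.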

target: High affinity choline transporter 1 (Homo sapiens) (UniProt Q9GZV3); experiment: CHT activators, dose response, cell-based, 10-point CRC, membrane potential dye (AID 602376); conditions: HEK293-CHT, choline-induced membrane potential dye, cells express CHT LV-AA mutant; series mostly up to 67 µM
Sequence (Q9GZV3 whole entry, looked up): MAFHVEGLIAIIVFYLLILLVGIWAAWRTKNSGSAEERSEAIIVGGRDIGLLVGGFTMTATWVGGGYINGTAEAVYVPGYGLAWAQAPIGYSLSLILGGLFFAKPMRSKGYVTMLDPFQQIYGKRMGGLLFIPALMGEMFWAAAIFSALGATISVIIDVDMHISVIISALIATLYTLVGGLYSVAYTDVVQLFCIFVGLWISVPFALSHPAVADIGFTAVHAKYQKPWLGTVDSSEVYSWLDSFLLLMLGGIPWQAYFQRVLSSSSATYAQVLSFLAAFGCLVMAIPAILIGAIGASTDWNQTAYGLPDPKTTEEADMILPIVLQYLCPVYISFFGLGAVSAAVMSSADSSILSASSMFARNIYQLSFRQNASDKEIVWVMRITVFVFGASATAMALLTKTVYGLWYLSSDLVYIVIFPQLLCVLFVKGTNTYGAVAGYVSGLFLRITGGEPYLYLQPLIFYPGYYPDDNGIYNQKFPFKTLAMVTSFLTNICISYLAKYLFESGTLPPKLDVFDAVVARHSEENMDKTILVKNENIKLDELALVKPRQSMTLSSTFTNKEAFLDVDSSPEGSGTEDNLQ

outcome, inactive:
CCCCn1c(N)c(N(CCOC)C(=O)c2ccc(COc3ccccc3)o2)c(=O)[nH]c1=O, CCOC(=O)C[C@H]1c2ccccc2S(=O)(=O)N1Cc1cccc(C(F)(F)F)c1, COc1cc(-c2noc(C)c2C#Cc2ccccn2)cc(OC)c1OC, O=C(NCCC1=CCCCC1)C1CCN(Cc2cnn(-c3ccccc3)c2-n2cccc2)CC1, CCOC(=O)C1CCN(C(=O)CCc2nnc3ccc(N4CCN(C)CC4)nn23)CC1, CC(C)(C)n1nnnc1C(c1cccnc1)N1CCN(c2cccc(C(F)(F)F)c2)CC1 (configuration not stated), COc1ccc(-c2csc3nc(C)nc(N4CCCCC4)c23)cc1OC, CCOC(=O)C1(CC2CC2)CCN(Cc2cn[nH]c2-c2cccc(F)c2)CC1, CCOc1cc(-c2sc(Nc3cc(C)ccc3OC)n[n+]2-c2ccccc2)ccc1OC, Cc1cccc(Oc2nc(CN3CCOCC3)nc3sc4c(c23)CCCC4)c1, N#Cc1c(N)oc(-c2ccco2)c1-c1ccco1, O=C(NCC(c1ccco1)N1CCc2ccccc2C1)c1cccc(F)c1 (configuration not stated), Cc1nc(N(C)Cc2ccccc2)c2c(C)c(C)sc2n1, O=C(COc1ccccc1)NCC(c1ccco1)N1CCN(c2ccc(F)cc2)CC1 (configuration not stated), O=C1CCCCCCCCCC/C(=N\O)CCCO1, CC(Sc1nnc(-c2ccc(Cl)cc2Cl)n1Cc1ccccc1)C(=O)Nc1nccs1 (configuration not stated), C/C(=N\NC(=O)c1nnn(-c2nonc2N)c1CN1CCC(C)CC1)c1cccc(Br)c1
